The campaign covered roughly 310,000 compounds. About 14,000 (4.5%) showed an effect of 50% or more. The effect is printed as a negative number. This is one part of a sample in which strong results are shown more often than they occur.
molecular target: human ether-à-go-go-related gene (hERG) potassium channel (human, UniProt Q12809); assay: primary screen, population patch clamp on CHO cells stably expressing hERG; higher = less effect of the substance
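Also: peak tail current of the secondary pulse compared with the same well before compound.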

Chain of human ether-à-go-go-related gene (hERG) potassium channel (Q12809 whole entry, looked up): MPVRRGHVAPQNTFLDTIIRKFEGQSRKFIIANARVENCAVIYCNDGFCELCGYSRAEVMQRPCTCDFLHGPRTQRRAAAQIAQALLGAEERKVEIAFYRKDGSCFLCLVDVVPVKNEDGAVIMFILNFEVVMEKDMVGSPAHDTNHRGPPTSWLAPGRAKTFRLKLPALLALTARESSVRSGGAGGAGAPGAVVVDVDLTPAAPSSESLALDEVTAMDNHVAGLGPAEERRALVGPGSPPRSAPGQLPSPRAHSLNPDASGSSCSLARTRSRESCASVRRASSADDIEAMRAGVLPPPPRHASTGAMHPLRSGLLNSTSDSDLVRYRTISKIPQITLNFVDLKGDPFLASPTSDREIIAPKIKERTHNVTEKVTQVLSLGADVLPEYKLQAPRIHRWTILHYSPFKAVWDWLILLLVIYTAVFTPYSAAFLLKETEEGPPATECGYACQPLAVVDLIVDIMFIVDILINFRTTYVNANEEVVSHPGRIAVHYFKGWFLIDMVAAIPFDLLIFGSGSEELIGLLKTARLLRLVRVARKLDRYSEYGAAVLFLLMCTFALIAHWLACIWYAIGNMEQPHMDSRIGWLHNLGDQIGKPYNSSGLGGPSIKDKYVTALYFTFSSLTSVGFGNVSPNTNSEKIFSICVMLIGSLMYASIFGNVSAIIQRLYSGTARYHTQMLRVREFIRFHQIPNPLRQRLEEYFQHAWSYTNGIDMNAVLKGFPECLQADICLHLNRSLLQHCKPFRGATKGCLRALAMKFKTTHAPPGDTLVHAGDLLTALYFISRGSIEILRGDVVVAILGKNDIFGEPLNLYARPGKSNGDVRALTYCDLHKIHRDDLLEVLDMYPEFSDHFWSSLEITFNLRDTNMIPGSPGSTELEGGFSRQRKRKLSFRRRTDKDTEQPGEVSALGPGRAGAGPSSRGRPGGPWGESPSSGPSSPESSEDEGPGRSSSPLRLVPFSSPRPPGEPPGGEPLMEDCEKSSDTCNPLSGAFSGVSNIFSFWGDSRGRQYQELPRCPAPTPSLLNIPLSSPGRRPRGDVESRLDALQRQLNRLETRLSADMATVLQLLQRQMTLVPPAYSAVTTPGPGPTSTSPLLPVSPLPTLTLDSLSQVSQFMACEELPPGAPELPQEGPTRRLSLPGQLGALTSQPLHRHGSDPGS

Row | Compound | hERG current change (%, negative = inhibition) at 10uM
1 | COCCCNC(=O)CSc1ccc(Cl)cc1 | 2.32%
2 | CC(=O)N1CCN(CC(=O)Nc2sccc2C#N)CC1 | 17.8%
3 | CCN1CCN(CCCNC(=O)c2csc3c2CCCCC3)CC1 | -7.21%
4 | CN1CCN(c2ccc([N+](=O)[O-])c(NCc3ccco3)c2)CC1 | -51.9%
5 | CC(=O)c1cnc(N(C)C)s1 | 10%
6 | O=C(CN1CCC(NC(=O)Nc2ccc(F)cc2)CC1)Nc1ccccc1[N+](=O)[O-] | -51%
7 | N#CC(C#N)=C1C=CC=CN1/C(=C\c1ccco1)C(=O)c1ccc(-c2ccccc2)cc1 | 3.14%
8 | O=C(NC1CC1)C1CCN(C2CCN(Cc3ccccc3C(F)(F)F)CC2)CC1 | -53.1%
9 | COc1ccc(CCNC(=O)NC2CCCCC2)cc1OC | 8.03%
10 | NC(=O)c1cc(Cc2ccccc2)sc1NC(=O)c1ccco1 | -13.6%
11 | CCCc1cc(C(=O)NCc2ccco2)no1 | 9.57%
12 | COc1ccc([C@H]2CC(=O)C=C(c3ccc(CO)cc3)C2)cc1 | -4.98%
13 | Cc1ccc2cccc(Oc3ccc([N+](=O)[O-])cc3[N+](=O)[O-])c2n1 | -7.96%
14 | CC1CCCCN1S(=O)(=O)c1ccc(NC(=O)c2cccs2)cc1 (stereo not shown) | -11.3%
15 | O=C(NCc1ccccc1)c1cccn(Cc2ccccc2)c1=O | -29.3%
16 | Cc1c2cnn(CC(=O)N3CCC4(CC3)OCCO4)c(=O)c2c(C)n1Cc1ccccc1F | 6.7%
17 | O=C(Nc1cccc(-c2cccc(Cl)c2)c1)C1CCN(Cc2ccc(CO)o2)CC1 | -68%
18 | O=C(c1ccc(F)cc1F)N1CCN(c2ccccn2)CC1 | 0.804%
19 | O=C(CC1NCCNC1=O)Nc1ccc(Oc2ccccc2)cc1 (stereo not shown) | 25.6%
20 | COc1ccc2c(c1)C=C(CN1CCC(CO)(CCc3ccccc3)CC1)CO2 | -77.1%
21 | COc1ccccc1C1CCN(Cc2cccc3ccccc23)CC1 | -13.9%
22 | COc1ccc(C(=O)COc2ccc3c(C)cc(=O)oc3c2)cc1 | 11.1%

Row | Compound | hERG current change (%, negative = inhibition) at 10uM
23 | COc1ccc(F)cc1C(=O)C1CCCN(C(=O)CCc2ccccn2)C1 (stereo not shown) | 2.48%
24 | O=c1nc2n(c3ccc([N+](=O)[O-])cc13)CCCCC2 | -15.4%
25 | Cc1cc(C)cc(C(=O)NC(CC(N)=O)c2ccc(NC3CCCCCCC3)c([N+](=O)[O-])c2)c1 (stereo not shown) | 1.06%
26 | COc1cccc(CN(C)C(=O)Nc2cccc(C(F)(F)F)c2)c1OC | -4.73%
27 | O=C(NCc1cccc(C(F)(F)F)c1)c1cc(-c2ccccc2)nn1CC1CC(c2cccnc2)=NO1 (stereo not shown) | -52.4%
28 | C#CCOc1ccc(/C=C2/C(=O)N(c3cccc(C(=O)O)c3)N=C2C)cc1OC | -2.13%
29 | Brc1ccc(Nc2c3c(nc4ncnn24)CCC3)cc1 | -21.4%
30 | O=C(Nc1ccc2ccccc2c1)/C(=C/c1cccc(Br)c1)NC(=O)c1ccco1 | -68.6%
31 | COCCSc1ccccc1C(=O)Nc1cc([N+](=O)[O-])ccc1OC | -28.8%
32 | C=C1[C@@H](OC(C)=O)[C@]23C[C@@H]1[C@@H](OC(C)=O)CC2[C@]12C4C[C@H]3[C@H]1N(CC)C[C@]4(C)CC[C@@H]2O (stereo partly shown) | -40.6%
33 | Cc1csc2c(NC3CCN(Cc4ccccc4)CC3)ncnc12 | -31.8%
34 | Cc1nc2c(-c3ccc(F)cc3)c(C)nn2c(C)c1CCC(=O)N1CCN(c2ccccn2)CC1 | -69.5%
35 | Fc1ccc(C(c2nnnn2Cc2cccs2)N2CCN(C3CCCCC3)CC2)cc1 (stereo not shown) | -60.3%
36 | COc1ccccc1C(=O)Oc1ccc(N2C(=O)CCC2=O)cc1 | -0.543%
37 | CCOC(=O)C1(CCCc2ccccc2)CCN(C(=O)CCc2cnccn2)CC1 | -66.4%
38 | CCN(CC)CCCNc1nc2cc(OC)c(OC)cc2c2nc(-c3ccccc3)nn12 | -7.77%
39 | CCOc1ncccc1C(=O)N(CC)CC(=O)NCc1ccc(F)cc1 | 7.12%
40 | CCn1c(SCC(=O)Nc2ccccc2C)nc2nc3c(cc2c1=O)COC(C)(C)C3 | -21.4%
41 | CC(=O)c1ccc(N2CCN(C(=O)c3ccc4c(c3)OCO4)CC2)cc1 | -45.4%
42 | CC(=O)N1CCN(c2nc3ccc([N+](=O)[O-])cc3s2)CC1 | -46.6%
43 | NC(=O)COn1c(SCC(N)=O)nc2ccccc2c1=O | 19.3%
44 | CC(=O)c1c(C)[nH]c(C(=O)Nc2nc(-c3ccc(-c4ccccc4)cc3)cs2)c1C | 19.3%

Row | Compound | hERG current change (%, negative = inhibition) at 10uM
45 | Cc1ccc(C(=O)N2CCCC(N3CCN(c4cccc(C(F)(F)F)c4)CC3)C2)s1 (stereo not shown) | -51%
46 | Cc1ccccc1Cn1cc(S(=O)(=O)CC(=O)N2CCCCC2)c2ccccc21 | 7.27%
47 | COc1cccc(C(c2c(C)[nH]n(-c3ccccc3)c2=O)c2c(C)[nH]n(-c3ccccc3)c2=O)c1O | -4.28%
48 | Cc1ccc(Cl)cc1N1CCN(CCN)CC1 | -0.374%
49 | COc1ccccc1-n1c(=O)c2c3c(sc2n2c(SC)nnc12)CCC3 | -12.5%
50 | CCN(CC)c1ccc(/C=N/Nc2nc(C)cc(C)n2)c(O)c1 | -7.99%
51 | O=C(c1ccccc1F)N1CCC(N2CCCCCC2)CC1 | -10.3%
52 | Cc1c(C)n(Cc2ccccc2)c2ncnc(NCCCN(C)C)c12 | -28.4%
53 | Cc1ccc(CNC(=O)C2CCN(S(=O)(=O)N3CCCCC3)CC2)cc1 | -11.4%
54 | Cc1ccc2c(Cl)c(C(=O)NCC3CCCO3)sc2c1 (stereo not shown) | -12.8%
55 | O=C(NNc1ccccc1[N+](=O)[O-])Nc1cccc(Cl)c1 | 19.3%
56 | Cc1ccc(C(=O)CCNc2cccc(Br)c2)o1 | 4.71%
57 | O=C(CSc1nc2ccccc2c(=O)n1CCC(=O)N1CCCCC1)NCc1ccccc1 | -70.4%
58 | COc1ccc(-n2c(Cc3cccn3C)nnc2SCC(=O)Nc2ccccc2OC)cc1 | -38.5%
59 | Cc1ccnc2nc(C(=O)OCCOc3ccc(Cl)cc3)nn12 | -56.2%
60 | Cc1ccc(Oc2nc(CN3CCOCC3)nc3sc4c(c23)CCC(C)C4)cc1C (stereo not shown) | 7.99%
61 | Cc1ccc2c(c1)N(C(=O)CCC(=O)NC1CCCCCC1)CC(C)O2 (stereo not shown) | -18.5%
62 | COc1cccc(N2C(=O)C3CCCN3C2c2ccc(Cl)cc2)c1 (stereo not shown) | -1.05%
63 | CCOC(=O)C1(CCc2ccccc2)CCN(C(=O)C2=C(C)OCCO2)CC1 | -15.2%
64 | O=C(COc1ccc([N+](=O)[O-])cc1)Nc1ccc(CN2CCOCC2)cc1 | -52.3%
65 | NS(=O)(=O)c1ccc(CCNS(=O)(=O)c2cccc(C(=O)O)c2)cc1 | 15.9%
66 | CCC1CCCCN1CCCNC(=O)c1cn(C)c2ccc(S(=O)(=O)N(C)C3CCCCC3)cc2c1=O (stereo not shown) | -62.8%

Row | Compound | hERG current change (%, negative = inhibition) at 10uM
67 | CC1(C)N=C2C(=[N+]1[O-])CCC/C2=N\O | 11.6%
68 | COc1cccc(CN2CCC(N(CCc3ccccc3)Cc3ccccc3)CC2)c1OC.O=C(O)C(=O)O | -60.3%
69 | CC(=O)c1cccc(NC(=O)COC(=O)c2ccccc2C)c1 | -14.4%
70 | CN1CCN(C(c2ccc(F)cc2)c2nnnn2Cc2cccs2)CC1.Cl (stereo not shown) | -21%
71 | CCOc1ccc(NC(=S)N(CCCN2CCCC2)Cc2cccn2Cc2ccc(Cl)cc2)cc1 | -58.4%
72 | Nc1nonc1C(=O)NCCNc1ccc([N+](=O)[O-])cc1 | -21.9%
73 | Cc1cc(C(=O)CN2C(=O)NC3(CCCc4ccccc43)C2=O)c(C)n1C (stereo not shown) | -13.5%
74 | Cn1nc(C(F)(F)F)c(-c2ccccc2)c1NC(=O)CSCC(=O)O | 12.2%
75 | CN(C)Cc1nc2ccccc2c(=O)n1CC(=O)Nc1cccc(S(=O)(=O)N2CCOCC2)c1 | -14.4%
76 | c1coc(CNc2ncnc3c2oc2ccccc23)c1 | -22.1%
77 | CC(=O)N1N=C(c2cccc([N+](=O)[O-])c2)OC1c1ccc(Cl)cc1Cl (stereo not shown) | 8.14%
78 | CSc1ccccc1C(=O)C1CCCN(Cc2c(C)n(C)n(-c3ccccc3)c2=O)C1 (stereo not shown) | -16.2%
79 | CN(C)c1ccc(/C=N/NC(=O)c2ccco2)cc1 | 1%
80 | O=C(CCOc1ccccc1)Nc1ccnn1C1CCN(Cc2ccc(CO)o2)CC1 | 6.52%
81 | C=CCNc1oc(Cc2cccc3ccccc23)nc1C#N | -14.7%
82 | Cc1ccc(S(=O)(=O)Nc2ccc3cn[nH]c3c2)c(C)c1 | -18.1%
83 | CCOC(=O)c1c(CN2CCN(c3ccccc3)CC2)oc2ccc(O)cc12 | -4.3%
84 | COc1cccc(-c2nc(CS(=O)CC(=O)NCc3ccccc3)c(C)o2)c1 (stereo not shown) | -6.07%
85 | CCN1CCN(c2c(Cl)cccc2NC(=O)c2cc3ccccc3o2)CC1 | -23.4%
86 | CN(C)c1ccc(CNn2cnnc2SCC(=O)NC(C)(C)C)cc1 | 23.4%
87 | CCCc1c(O)nc(SCc2ccccc2)[nH]c1=O | 0.68%
88 | C/C=C/C1=CC(=O)C[C@H](c2ccc(F)cc2)C1 | -34.3%

Reference: PMC4336329 (PLoS ONE, 2015)
